Compound activity as filed in PubChem BioAssay.
An excerpt weighted towards active compounds, which were near 0.81% of everything screened.
Bcl-W Bim block: inhibitors of Bim binding to Bcl-W, primary screen, biochemical, multiplexed, bead-based flow cytometry; Bcl-2-like protein 2 (Homo sapiens), Q92843; Bim peptide-Bcl-W binding; inhibition, % at 10 µM; 190,000 compounds, 0.02% hits;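 note: 0% = bound tracer without compound and 100% = peptide blocker; higher means less fluorescent Bim peptide bound to Bcl-W beads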
Target sequence (Q92843 whole entry, looked up): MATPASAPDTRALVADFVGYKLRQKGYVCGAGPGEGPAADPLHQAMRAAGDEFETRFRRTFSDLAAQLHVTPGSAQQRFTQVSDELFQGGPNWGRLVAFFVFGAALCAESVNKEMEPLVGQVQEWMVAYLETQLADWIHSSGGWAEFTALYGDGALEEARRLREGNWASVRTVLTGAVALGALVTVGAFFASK
Bfl-1 Bim block: inhibitors of Bim binding to Bfl-1, primary screen, biochemical, multiplexed, bead-based flow cytometry; 190,000 compounds, 0.12% hits; Bim-Bfl-1 binding inhibition; inhibition, % at 10 µM; Bcl-2-related protein A1 (Homo sapiens), Q16548;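 note: 0% = wells without compound plus tracer and 100% = blocker peptide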
Target sequence (Q16548 whole entry, looked up): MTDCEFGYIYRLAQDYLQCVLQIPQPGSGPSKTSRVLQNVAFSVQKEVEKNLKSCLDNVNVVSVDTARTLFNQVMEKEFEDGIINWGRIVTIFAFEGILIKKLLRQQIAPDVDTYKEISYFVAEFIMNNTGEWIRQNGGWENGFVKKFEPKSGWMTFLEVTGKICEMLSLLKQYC
Bcl-XL Bim block: inhibitors of Bim-Bcl-XL binding, primary screen, biochemical, multiplexed, bead flow cytometry, human Bcl-XL; 190,000 compounds, 0.04% hits; Bim peptide-Bcl-XL binding, fluorescence; Bcl-2-like protein 1 (Homo sapiens), Q07817; inhibition, % at 10 µM
Target sequence (Q07817 whole entry, looked up): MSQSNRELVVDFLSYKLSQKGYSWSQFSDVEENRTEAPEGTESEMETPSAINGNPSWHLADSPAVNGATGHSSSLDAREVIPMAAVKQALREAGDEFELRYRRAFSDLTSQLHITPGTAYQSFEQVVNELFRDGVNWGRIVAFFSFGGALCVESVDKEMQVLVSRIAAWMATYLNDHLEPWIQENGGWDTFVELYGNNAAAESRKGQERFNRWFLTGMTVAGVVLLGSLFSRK
Bim-Bcl-2: inhibitors of Bim-Bcl-2 binding, primary screen, biochemical, multiplexed, human Bcl-2 family. Bead-based flow cytometry, Bim peptide-Bcl-2 binding. inhibition, % at 10 µM. 190,000 compounds, 0.06% hits; in the data active = inhibition above about 40%; inconclusive = no clear call, values can overlap the other calls;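 note: 0% = no compound wells with probe peptide and 100% = reference peptide inhibitor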
Bcl-xL primary: inhibitors of human Bcl-xL, primary screen, biochemical, fluorescence polarization, HTS | Bcl-2-like protein 1 (Homo sapiens), Q07817 | GST-Bcl-xL / FITC-Bim BH3 peptide fluorescence polarization | inhibition, % at 10.9 µM | 320,000 compounds, 0.7% hits;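 active = inhibition above the mean of all tested compounds plus 3 SD, cutoff set per campaign, cut at about 30% in these data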;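 note: 0% = DMSO wells and 100% = unlabeled Bim-BH3 peptide competitor; inhibitors lower millipolarization by displacing the labeled peptide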
Bim-Bcl-B: inhibitors of Bim-Bcl-B binding, primary screen, biochemical, multiplexed, human Bcl-2 family; Bcl-2-like protein 10 (Homo sapiens), Q9HD36; bead-based flow cytometry, Bim peptide-Bcl-B binding; inhibition, % at 10 µM; 190,000 compounds, 0.073% hits; AID 951, 2007;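 note: 0% = tracer peptide without compound and 100% = reference inhibitor peptide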
An asterisk follows results filed as active; ? = inconclusive; / = not tested or not shown; + = active, no number. Cut-off read from the data, not from the text of the source, unless noted: active = inhibition above about 40%.

SMILES | Bcl-W Bim block | Bfl-1 Bim block | Bcl-XL Bim block | Bim-Bcl-2 | Bcl-xL primary | Bim-Bcl-B
Cc1ccc(CNC(=O)CC(C)S(=O)(=O)c2ccc3c(c2)NC(=O)CO3)cc1 (configuration not stated) | / | / | / | / | 0 | /
CCCCNC(=S)Nc1ccc(OC)nc1 | -4 | -5 | -6 | -5 | 56* | -11
CN(Cc1nccs1)C(=O)C1CCC(=O)N(Cc2ccccc2F)C1 (configuration not stated) | / | / | / | / | 7 | /
O=C(NCCCN1CCN(CCCNC(=O)c2cc([N+](=O)[O-])ccc2Cl)CC1)c1cc([N+](=O)[O-])ccc1Cl | 13 | 2 | 13 | 10 | 3 | 78*
O=C(CN1C(=O)/C(=C/c2ccco2)SC1=S)NC1CCS(=O)(=O)C1 (configuration not stated) | / | / | / | / | 44* | /
CCNc1cc2oc(=O)c(CN3CCOCC3)c(C)c2cc1C | -1 | 1 | -2 | -6 | 32* | -4
O=C(N/C(=C\c1ccco1)C(=O)N1CCOCC1)c1ccco1 | 0 | 0 | -2 | 0 | 33* | 9
O=C(O)CC/C(=C\c1ccccc1[N+](=O)[O-])c1nc2ccccc2s1 | 0 | 0 | -3 | -1 | 3 | 0
O=c1[nH]c(CSc2nnc3ccccn23)nc2ccccc12 | 0 | 0 | -2 | -2 | 8 | -2
CCN(c1ccc(OC)cc1)S(=O)(=O)c1nnc(NC(=O)c2ccc(C)cc2)s1 | / | / | / | / | -2 | /
COc1ccc(NC(=O)C2CC3CCC2C3)c(OC)c1 (configuration not stated) | / | / | / | / | 5 | /
O=C(COc1ccccc1Br)NCc1ccccn1 | 5 | 44* | 10 | 71* | 0 | 75*
Cc1ccc(NC(=O)c2ccc3c(c2)CCN3S(C)(=O)=O)c(C)c1 | / | / | / | / | 5 | /
CCN(CC(=O)Nc1ccc2c(c1)OCCO2)C(=O)c1cc(=O)[nH]c2ccccc12 | / | / | / | / | 7 | /
O=C(CSc1nc2ccccc2[nH]1)N1CCN(C(=O)c2ccco2)CC1 | -4 | 2 | -5 | -1 | -1 | -9
COC(=O)Cc1ccc(NC(=S)N2CCN(c3cccc(O)c3)CC2)cc1 | 11 | 2 | 12 | 18 | 3 | 50*
COc1ccccc1C1C2=C(CCCC2=O)N(CC(=O)O)C2=C1C(=O)CCC2 | / | / | / | / | 48* | /
O=C1c2ccccc2C(=O)N1c1cccc2cccnc12 | 24 | 40* | 36 | 30 | 4 | 23
CN1CCc2c(sc3nc(SCC(=O)NCc4ccco4)n(-c4ccccc4)c(=O)c23)C1 | / | / | / | / | 11 | /
CN(CC(=O)Nc1ccc(Cl)c(C(F)(F)F)c1)C(=O)CC1Sc2ccccc2NC1=O (configuration not stated) | / | / | / | / | 1 | /
Cc1ccc(CNc2ccc3c(c2)OCO3)cc1 | 18 | 40* | 2 | 10 | 139* | -7
CCN(CC(=O)Nc1cccc(OC)c1)C(=O)c1cnc(Cl)c(Cl)c1 | / | / | / | / | 2 | /
C[C@H]1[C@@H](OC(=O)CCC(=O)O)O[C@@H]2OC3(C)CC[C@H]4[C@H](C)CC[C@@H]1[C@@]24OO3 | / | / | / | / | 6 | /
CC(=O)Nc1ccc(S(=O)(=O)N2CN(c3ccc(C)cc3)c3nc4ccccc4nc32)cc1 | / | / | / | / | 3 | /
COC(=O)c1cc(S(=O)(=O)Nc2cc(OC)cc(OC)c2)c[nH]1 | / | / | / | / | 7 | /
SMILES | Bcl-W Bim block | Bfl-1 Bim block | Bcl-XL Bim block | Bim-Bcl-2 | Bcl-xL primary | Bim-Bcl-B
Cc1cc(S(=O)(=O)n2[nH]c(=O)c(CCO)c2C)c(Cl)cc1Cl | / | / | / | / | 67* | /
COc1ccccc1CC(=O)N1CCC(CCC(=O)NC2CC2)CC1 | / | / | / | / | 1 | /
Cc1ncc(CO)c(/C=N/NC(=S)Nc2ccc(F)cc2)c1O | 2 | 7 | 0 | 4 | 10 | -24
COc1ccc(NC(=O)CSCC(=O)Nc2ccc(C)c(S(=O)(=O)N3CCCCCC3)c2)cc1 | / | / | / | / | -4 | /
CCOc1ccc(CNc2ccc(N3CCN(Cc4ccccc4)CC3)cc2)cc1 | / | / | / | / | 4 | /
O=C1NC(=S)N/C1=C/c1cc2c(cc1[N+](=O)[O-])OCO2 | / | / | / | / | 53* | /
CNc1nc(N)c(C(=O)C23CC4CC(CC(C4)C2)C3)s1 | -3 | -4 | 0 | -2 | 4 | -1
Cc1ccn2c(=O)nc(SCC(=O)NC3CCCC3)nc2c1 | / | / | / | / | 14 | /
Oc1ccc2ccccc2c1N=Nc1ccccn1 | 0 | -20 | -6 | -15 | 2 | -3
Cc1ccc(-c2ccc(CCC(=O)O)n2NC(=O)c2cccs2)cc1 | 28 | / | 35 | 92* | 3 | /
N#Cc1c(NCCCO)nc(NCc2ccccc2)c2c1CCN(Cc1ccccc1)C2 | 1 | -12 | -3 | -3 | 31* | -7
CC(=O)N1CCOc2ccc(S(=O)(=O)N3CCC(C)CC3)cc21 | / | / | / | / | 0 | /
CC1(C)CC(=O)C(C=Nc2ccc(C(=O)c3ccccc3)cc2N=CC2=C(O)CC(C)(C)CC2=O)=C(O)C1 | -1 | 2 | -1 | 2 | 67* | 1
CC(C)(C)OC(=O)NC(Cc1ccccc1)C(=O)N1CCC(C(=O)NCC(=O)Nc2ccc(F)cc2)CC1 (configuration not stated) | / | / | / | / | 105* | /
CNc1ccc(Br)cc(C(=O)/C=C/c2ccc(OC)cc2OC)c1=O | 27 | 41* | 28 | 25 | -4 | 3
CNC(=O)COC(=O)c1ccc2c(c1)NC(=O)C1CCCN21 (configuration not stated) | / | / | / | / | 9 | /
N#C/C(=C\c1cccnc1)C(=O)Nc1ccccc1[N+](=O)[O-] | / | / | / | / | 34* | /
N#CC(C#N)=C1C=CC=CN1/C(=C\c1ccccc1Cl)C(=O)c1ccccc1 | 34 | 59* | 16 | 30 | 51* | 1
CC(=O)Oc1cc2cccc(OC(C)=O)c(=O)c2c(OC(C)=O)c1OC(C)=O | 11 | 7 | 12 | 7 | 81* | 1
Cc1ccc2[nH]c3c(c2c1)CN(C(=O)CN1CCN(c2cccc(C)c2C)CC1)CC3 | 5 | -8 | -5 | -5 | 38* | -4
Cc1cc[n+]2cc(-c3cccc([N+](=O)[O-])c3)c(-c3cccc([N+](=O)[O-])c3)cc2c1 | 14 | 10 | 8 | 12 | 4 | 43*
Cc1ccc(/C=N/NC(=O)CCSc2ccccc2)cc1 | -2 | -14 | -5 | -11 | 0 | -6
CCOCCCN(C(=O)c1snc(C(N)=O)c1N)C(C(=O)NC1CCCC1)c1ccc(F)cc1 (configuration not stated) | / | / | / | / | -3 | /
O=c1[nH]c(-[n+]2ccccc2)c(/C=N/NC([S-])=Nc2ccccc2)s1 | / | / | / | / | 164* | /
CN1CCc2cccc3c2C1Cc1ccc(O)c(O)c1-3 (configuration not stated) | / | / | / | / | 33* | /
